Our source for the Potency values is PubChem BioAssay (NCATS).

Results filed as inconclusive are left out. A number with no mark means an inactive call. Active and inactive are the calls of the source. Unless noted, the call rests on the fitted dose curve; in most records, active means well fitted curve in the direction sought with a large enough effect; inconclusive means small, poorly fitted or top-dose-only effect, or another doubt; inactive means no such curve, though single readings can be large; an effect the other way counts as inactive or inconclusive.

In assay [1] the target is Aldehyde dehydrogenase, mitochondrial (Homo sapiens) (UniProt P05091). The assay can be described thus: qHTS for Inhibitors of the Aldehyde Dehydrogenase Family (ALDH2) Confirmatory screens (AID 2061303; active means well fitted inhibition curve with a large enough effect; title and protocol of this record describe different tests; further: nearly all actives have a fitted effect of over 45% in size; further: potency means the concentration at half of the fitted maximal effect). A general note: In qHTS, concentration-response curves come from the screen itself.
The nature of assay [2]: qHTS for Inhibitors of the Aldehyde Dehydrogenase Family (ALDH1A2, ALDH1A3, ALDH2, ALDH3A1) (AID 2061307). Further: nearly all actives have a fitted effect of over 50% in size. On Potency: test system not described further here; potency means the concentration at half of the fitted maximal effect.
Assay [3] addresses Aldehyde dehydrogenase, mitochondrial (Homo sapiens) (UniProt P05091). The assay can be described thus: qHTS for Inhibitors of the Aldehyde Dehydrogenase Family (ALDH2) Primary screen (AID 2061308). Further: nearly all actives have a fitted effect of over 55% in size. Further: potency means the concentration at half of the fitted maximal effect.
For assay [4], the target named is Retinaldehyde dehydrogenase 3 (Homo sapiens) (UniProt P47895). Briefly: qHTS for Inhibitors of the Aldehyde Dehydrogenase Family (ALDH1A3) Confirmatory screens (AID 2061311). Further: nearly all actives have a fitted effect of over 60% in size. Further: potency means the concentration at half of the fitted maximal effect.
The target of assay [5] is Retinal dehydrogenase 2 (Homo sapiens) (UniProt O94788). The assay can be described thus: qHTS for Inhibitors of the Aldehyde Dehydrogenase Family (ALDH1A2) Confirmation screens (AID 2061314). Further: nearly all actives have a fitted effect of over 65% in size. Further: potency means the concentration at half of the fitted maximal effect.
In assay [6] the target is Retinaldehyde dehydrogenase 3 (Homo sapiens) (UniProt P47895). The assay can be described thus: qHTS for Inhibitors of the Aldehyde Dehydrogenase Family (ALDH1A3) Primary screen (AID 2061315).
In assay [7] the target is Aldehyde dehydrogenase 1A1 (Homo sapiens) (UniProt P00352). Briefly: qHTS for Inhibitors of the Aldehyde Dehydrogenase Family (ALDH1A1) Confirmatory screens (AID 2061316). Further: nearly all actives have a fitted effect of over 65% in size. Further: potency means the concentration at half of the fitted maximal effect.

Consider `COc1ccc(N2Cc3cccc(C(=O)O)c3C2=O)c(OC)c1`, for which the Potency result in assay [1], in assay [2], in assay [3], in assay [4], in assay [5] and in assay [6] was “inactive” each time. Moreover, the Potency entry in assay [7] is “inactive”.
Take `COc1ccc(C2=Nn3c(nnc3-c3cc(OC)cc(OC)c3)SC2)cc1`: the Potency result in assay [1], in assay [2], in assay [3], in assay [4], in assay [5] and in assay [6] was “inactive” throughout. The Potency result in assay [7] is “inactive”.
As for `O=C(O)c1ccc(S(=O)(=O)N[C@H](Cc2ccc(C(F)(F)F)cc2)C(=O)O)cc1`, the Potency result in assay [1], in assay [2], in assay [3], in assay [4], in assay [5] and in assay [6] was “inactive” each time. Moreover, the Potency entry in assay [7] was “inactive”.
Turning to `COc1cccc(C2c3c(ncn(CCCN4CCOCC4)c3=N)Oc3ccc4ccccc4c32)c1` (configuration not stated), the Potency result in assay [1], in assay [2], in assay [3], in assay [4], in assay [5] and in assay [6] was “inactive” in each case. Moreover, the Potency result in assay [7] is “inactive”.
Take `Cc1nc2ccccn2c1P(=O)(c1ccccc1)c1ccccc1`: the Potency result in assay [1], in assay [2], in assay [3], in assay [4], in assay [5] and in assay [6] was “inactive” each time. The Potency result in assay [7] is “inactive”.
Take `CCCCNc1ccc(C(=O)OCCN(CC)CC)cc1`: the Potency result in assay [1], in assay [2], in assay [3], in assay [4], in assay [5] and in assay [6] was “inactive” throughout. Moreover, the Potency result in assay [7] was “inactive”.
Turning to `COc1ccc(C[C@@H](NS(=O)(=O)c2ccc(C(=O)O)cc2)C(=O)O)cc1`, the Potency entry in assay [1], in assay [2], in assay [3], in assay [4], in assay [5] and in assay [6] was “inactive” in each case. In addition, the Potency entry in assay [7] was “inactive”.
On to `c1cncc(-c2ccc(CNc3nc(C4CCCC4)nc4ccccc34)cc2)c1`, for which the Potency entry in assay [1], in assay [2], in assay [3], in assay [5], in assay [6] and in assay [7] was “inactive” each time. Also, in assay [4], the Potency was 11.3 µM (active).
As for `Cc1noc(C)c1-c1csc(N2CCC(C(N)=O)CC2)n1`, the Potency entry in assay [1], in assay [2], in assay [3], in assay [4], in assay [5] and in assay [6] was “inactive” in each case. In addition, the Potency entry in assay [7] was “inactive”.
`COc1ccc(C[C@H](N)C(=O)N[C@H]2[C@@H](O)[C@H](n3cnc4c(N(C)C)ncnc43)O[C@@H]2CO)cc1`: the Potency result in assay [1], in assay [2], in assay [3], in assay [4], in assay [5] and in assay [6] was “inactive” in each case. Further, in assay [7], the Potency result is “inactive”.
Take `CCOC(=O)c1cccc(-n2cccc2/C=C2\NC(=O)N(CC(=O)O)C2=O)c1`: the Potency result in assay [1], in assay [2], in assay [3], in assay [4] and in assay [6] was “inactive” throughout.
With `FC(F)(F)c1cccc(N2CCN(C(=S)Nc3nccc4cccnc34)CC2)c1`, the Potency in assay [1] was 11.3 µM (active); in assay [2], 28.2 µM (active); in assay [3], 7.94 µM (active); in assay [4] it was 11.3 µM (active); in assay [5] it was 10.1 µM (active); in assay [7] it was 7.98 µM (active).
As for `Cc1ccc(Nc2nc(C#N)nc(NC3CCCC3)n2)cc1`, the Potency entry in assay [1], in assay [2], in assay [3], in assay [4] and in assay [6] was “inactive” in each case.
For the compound `O=[N+]([O-])c1ccc(CNc2ccc([S+](=O)([O-])Nc3nccs3)cc2)c(O)c1`, the Potency entry in assay [1], in assay [2], in assay [3], in assay [4] and in assay [6] was “inactive” in each case.
Regarding `COc1ccc(C2=Nn3c(nnc3-c3ccccc3C)SC2)cc1`, the Potency entry in assay [1], in assay [2], in assay [3], in assay [4] and in assay [6] was “inactive” each time.
On to `COc1cccc(C2c3c(ncn(-c4ccccc4C#N)c3=N)Oc3ccc4ccccc4c32)c1` (configuration not stated), for which the Potency entry in assay [1], in assay [2], in assay [3] and in assay [6] was “inactive” throughout. Further, in assay [4], the Potency was 25.2 µM (active).
Take `O=C(O)c1cccc(-n2cccc2)c1`: the Potency entry in assay [1], in assay [2], in assay [3], in assay [4], in assay [6] and in assay [7] was “inactive” in each case.
`CCOC(=O)c1ccc(O)c2ncc(-c3ccc(C(=N)N)cc3)cc12`: the Potency entry in assay [1], in assay [2], in assay [3], in assay [5] and in assay [7] was “inactive” in each case. The Potency in assay [4] is 10.1 µM (active).
As to `O=C(Nc1ccc2c(c1)CCC2)Nc1nnc(-c2ccncc2)s1`, the Potency result in assay [1], in assay [2], in assay [3], in assay [4] and in assay [6] was “inactive” in each case.
On to `CC(=O)c1ccc(N2CCN(C(=O)c3ccc4c(c3)CC(=O)N4)CC2)cc1`, for which the Potency entry in assay [1], in assay [2], in assay [3], in assay [4] and in assay [6] was “inactive” in each case.
In the case of `Cn1nnnc1Sc1ncnc2scc(-c3cnc(N)nc3)c12`, the Potency result in assay [1], in assay [2], in assay [3], in assay [4] and in assay [6] was “inactive” each time.
As for `CCOc1cc(CNc2ccc(O)cc2)ccc1OCc1ccc(Cl)cc1`, the Potency is 10.1 µM (active) in assay [1]; 11.3 µM (active) in assay [2]; 3.16 µM (active) in assay [3]; 1.01 µM (active) in assay [4]; 0.504 µM (active) in assay [5]; 6.34 µM (active) in assay [7].
As for `O=C1CCCC2=C1C(c1[nH]ncc1Cl)NC(=S)N2` (configuration not stated), the Potency entry in assay [1], in assay [2], in assay [3], in assay [4] and in assay [6] was “inactive” in each case.
As to `N#Cc1ccc(-c2ccc(CNc3ccc(N4CCCCC4)cc3)o2)cc1`, the Potency in assay [1] is 0.0712 µM (active); in assay [2] it was 0.712 µM (active); in assay [4], 11.3 µM (active); in assay [5] it was 2.25 µM (active); in assay [7], 8.96 µM (active). Besides, the Potency result in assay [3] was “inactive”.
For the compound `COc1ccc(OC)c(-c2nnc3n2N=C(c2ccc(OC)c(OCC4CC4)c2)CS3)c1`, the Potency result in assay [1], in assay [2], in assay [3], in assay [4] and in assay [6] was “inactive” throughout. The Potency in assay [7] is 2.25 µM (active).
Take `O=C(NN1CCCC1)NS(=O)(=O)c1ccc(Cl)cc1`: the Potency result in assay [1], in assay [2], in assay [3], in assay [4], in assay [5] and in assay [7] was “inactive” throughout.
